Values joined by “and” are separate entries in the source; they are usually repeats but may differ in a detail not shown here. Equal values may be shown once. Results filed as inconclusive are left out. Unmarked numbers belong to inactive results. Active and inactive are the calls of the source. Calls follow the shape of the dose curve; as a rule, active = well fitted inhibition curve with a large enough effect; inconclusive = small, poorly fitted or top-dose-only effect; inactive = flat fitted curve, though single readings scatter.

Drawing on PubChem BioAssay (NCATS), this text covers Potency, max response and outcome for 29 molecules.
% is scaled to controls: 0 for no effect and ±100 for the full control effect; potency is read from the fitted curve at half-maximal effect.

In one assay the test system is CRL-7250. Put plainly: Cytotoxic Profiling of Annotated Libraries Using Quantitative High-Throughput Screening (AID 1296008). Also: nearly all actives have a fitted effect of over 60% in size. The note with it: Five cell lines viability, CellTiter-Glo ATP luminescence, 48-72 h; max response: active compounds read low. The procedure, abridged:
(§1)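 Cytotoxicity was measured as CellTiter-Glo ATP luminescence, read after 10 min at room temperature. Compound treatment of the cells lasted 48 or 72 hr at 37 degrees Celsius in a qHTS format.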
A general note: Cellular ATP, detected with luciferase, serves as a proxy for viable cell number.
On to `CCN(CC)CCCC(C)Nc1c2ccc(Cl)cc2nc2ccc(OC)cc12` (stereo not given), for which the Potency was 16.8 µM (active).
For the molecule `NC(=O)NNc1ccccc1`, the max response was 2.83%.
Take `CCN(CC)CCSC(=O)C(c1ccccc1)c1ccccc1`: the max response is -12.1%.
Regarding `OCc1cc(C(O)CNCCCCCCOCCCCc2ccccc2)ccc1O` (stereo not given), the max response is -15.6%.
In the case of `CC(C)c1c(C(=O)Nc2ccccc2)c(-c2ccccc2)c(-c2ccc(F)cc2)n1CC[C@@H](O)C[C@@H](O)CC(=O)O`, the Potency was 6.68 µM (active) and 2.73 µM (active).
Take `CN1CCN(C2Cc3ccccc3Sc3ccc(Cl)cc32)CC1` (stereo not given): the max response was -15.1%.
In the case of `CC(CN(C)C)CN1c2ccccc2CCc2ccccc21` (stereo not given), the result was inactive.
Consider `CC1(C)Oc2ccc(C#N)cc2[C@@H](N2CCCC2=O)[C@@H]1O`, for which the molecule was classed as inactive.
Take `CN1CCCCC1CCN1c2ccccc2Sc2ccc(S(C)=O)cc21` (stereo not given): the call was inactive.
As for `COC(=O)C1=C(C)NC(C)=C(C(=O)OC)C1c1ccccc1[N+](=O)[O-]`, the max response was -7.51%.
On the same count and under the same terms, in the case of `NC(=O)N/N=C/c1ccc([N+](=O)[O-])o1` it was -6.15%.
Still for that read-out and setting: in the case of `C[C@]12C[C@H](O)[C@H]3[C@@H](CCC4=CC(=O)CC[C@@]43C)[C@@H]1CC[C@@H]2C(=O)CO` it was 3.36%; in that of `O=C1Nc2ccc(Cl)cc2[C@@](C#CC2CC2)(C(F)(F)F)O1`, -9.32% and 4.5%.

A further assay concerns HEK293. The assay is described as above. The note with it: Five cell lines viability, CellTiter-Glo ATP luminescence, 48-72 h; max response: active compounds read low. The procedure, abridged: as §1
On to `CC(=O)Oc1ccc(C2(c3ccc(OC(C)=O)cc3)C(=O)Nc3ccccc32)cc1`, for which the max response was 1.93%.
As to `CCN(CC)CCCC(C)Nc1c2ccc(Cl)cc2nc2ccc(OC)cc12` (stereo not given), the Potency is 7.5 µM (active) and 3.17 µM (active).
As for `NC1[C@H]2CN(c3nc4c(cc3F)c(=O)c(C(=O)O)cn4-c3ccc(F)cc3F)C[C@@H]12` (stereo not given in full), the Potency was 15 µM (active).
Regarding `COc1ccc2cc1Oc1ccc(cc1)C[C@H]1c3c(cc4c(c3Oc3cc5c(cc3OC)CCN(C)[C@@H]5C2)OCO4)CCN1C`, the Potency is 10.6 µM (active) and 7.31 µM (active).
Consider `CC(=O)O[C@@]12CO[C@@H]1C[C@H](O)[C@@]1(C)C(=O)[C@H](O)C3=C(C)[C@@H](OC(=O)[C@H](O)[C@@H](NC(=O)OC(C)(C)C)c4ccccc4)C[C@@](O)([C@@H](OC(=O)c4ccccc4)[C@H]21)C3(C)C`, for which the Potency was 0.0021 µM (active).
For `CC(CN1c2ccccc2Sc2ccccc21)N(C)C` (stereo not given), the Potency is 11.9 µM (active).
For the molecule `NC(=O)NNc1ccccc1`, the max response was 0.574%.
The same measure, in the same setting: the value for `C=Cc1c(C)c2cc3[nH]c(cc4nc(cc5nc(cc1[nH]2)C(C)=C5CCC(=O)O)C(CCC(=O)O)=C4C)c(C)c3C=C` was -10.7%.
For `CCN(CC)CCNC(=O)c1c(C)[nH]c(/C=C2\C(=O)Nc3ccc(F)cc32)c1C`, the Potency was 8.41 µM (active).
Turning to `CSc1ccc2c(c1)C(N1CCN(C)CC1)Cc1ccccc1S2` (stereo not given), the Potency was 16.8 µM (active).
Regarding `CC1(C)Oc2ccc(C#N)cc2[C@@H](N2CCCC2=O)[C@@H]1O`, the max response is -3.16%.
With `COC(=O)C1=C(C)NC(C)=C(C(=O)OC)C1c1ccccc1[N+](=O)[O-]`, the max response was -14.4%.
`C[C@]12C[C@H](O)[C@H]3[C@@H](CCC4=CC(=O)CC[C@@]43C)[C@@H]1CC[C@@H]2C(=O)CO`: the result was inactive.
On to `[Cl][In]([Cl])[Cl]`, for which the max response was 1.84%.
As to `OCCN1CCN(CCCN2c3ccccc3Sc3ccc(Cl)cc32)CC1`, the Potency was 11.9 µM (active).

Another assay deals with HaCat. The assay is described as above. The note with it: Five cell lines viability, CellTiter-Glo ATP luminescence, 48-72 h; max response: active compounds read low. The procedure, abridged: as §1
Consider `CC(=O)Oc1ccc(C2(c3ccc(OC(C)=O)cc3)C(=O)Nc3ccccc32)cc1`, for which the max response is -16.5%.
With `CNCCCC1c2ccccc2C=Cc2ccccc21`, the max response was -1.18%.
As for `COc1ccc2cc1Oc1ccc(cc1)C[C@H]1c3c(cc4c(c3Oc3cc5c(cc3OC)CCN(C)[C@@H]5C2)OCO4)CCN1C`, the result was inactive.
As to `CCCCN(CCCC)CC(O)c1cc(Cl)cc2c1-c1ccc(Cl)cc1/C2=C/c1ccc(Cl)cc1` (stereo not given), the max response was -7.84%.
In the case of `CC(CN1c2ccccc2Sc2ccccc21)N(C)C` (stereo not given), the max response is 3.18%.
As to `NC(=O)NNc1ccccc1`, the max response is -7.26%.
For `C=Cc1c(C)c2cc3[nH]c(cc4nc(cc5nc(cc1[nH]2)C(C)=C5CCC(=O)O)C(CCC(=O)O)=C4C)c(C)c3C=C`, the call was inactive.
On to `CCN(CC)CCSC(=O)C(c1ccccc1)c1ccccc1`, for which the max response is -3.95%.
For the molecule `OCc1cc(C(O)CNCCCCCCOCCCCc2ccccc2)ccc1O` (stereo not given), the max response is 2.23%.
Turning to `CN1CCN(C2Cc3ccccc3Sc3ccc(Cl)cc32)CC1` (stereo not given), the result was inactive.
As to `CN(C)CCC=C1c2ccccc2CCc2ccccc21`, the result was inactive.
In the case of `CC(CN(C)C)CN1c2ccccc2CCc2ccccc21` (stereo not given), the max response is 2.23%.
Turning to `CSc1ccc2c(c1)C(N1CCN(C)CC1)Cc1ccccc1S2` (stereo not given), the call was inactive.
Take `CC1=C(CC(=O)O)c2cc(F)ccc2/C1=C\c1ccc(S(C)=O)cc1` (stereo not given): the result was inactive.
In the case of `CN1CCCCC1CCN1c2ccccc2Sc2ccc(S(C)=O)cc21` (stereo not given), the call was inactive.
For the molecule `CC1=C(/C=C/C(C)=C/C=C/C(C)=C/C(=O)O)C(C)(C)CCC1`, the max response was -3.44%.
With `COC(=O)C1=C(C)NC(C)=C(C(=O)OC)C1c1ccccc1[N+](=O)[O-]`, the max response is -2.57%.
On to `CNCC(O)c1ccc(O)c(O)c1` (stereo not given), for which the max response is -0.0091%.
For the molecule `NC(=O)N/N=C/c1ccc([N+](=O)[O-])o1`, the max response was -0.194% and the molecule was called inactive.
For `C[C@]12C[C@H](O)[C@H]3[C@@H](CCC4=CC(=O)CC[C@@]43C)[C@@H]1CC[C@@H]2C(=O)CO`, the max response was 1.38%.
Consider `O=C1Nc2ccc(Cl)cc2[C@@](C#CC2CC2)(C(F)(F)F)O1`, for which the outcome was inactive.
